The subject of experiment [1] is Vero E6 infected with SARS-CoV-2. Briefly: morphology score (similarity to uninfected cells); higher = more like uninfected cells. Particulars: 24 h.
The test system is the same in experiment [2]. Description: SARS-CoV-2 infection rate relative to infected DMSO; higher = more infection, active = 60 or less. The note with it: 24 h.

SMILES strings stand for the structures.

In turn, `C[C@]12C=CC(=O)N[C@@H]1CC[C@@H]1[C@@H]2CC[C@]2(C)[C@@H](C(=O)Nc3cc(C(F)(F)F)ccc3C(F)(F)F)CC[C@@H]12` [dutasteride] (10 µM) displayed a morphology score in experiment [1] of 0.111. Also, the SARS-CoV-2 infection rate in experiment [2] is 111% (inactive).

In the case of `CC1(C)[C@@H](OC(=O)CCC(=O)O)CC[C@]2(C)[C@H]3C(=O)C=C4[C@@H]5C[C@@](C)(C(=O)O)CC[C@]5(C)CC[C@@]4(C)[C@]3(C)CC[C@@H]12` (10 µM), the morphology score in experiment [1] worked out at 0.0746. The SARS-CoV-2 infection rate in experiment [2] is 106% (inactive).

With `C=CC(=O)N1CCN(C(=O)CNc2cc(I)c(Cl)cc2O)CC1` [K-Ras(G12C)-inhibitor-12] (10 µM), the morphology score in experiment [1] was -0.138. Besides, the SARS-CoV-2 infection rate in experiment [2] was 111% (inactive).

In experiment [1], `Cn1c(NCCN(CCO)CCCc2ccc([N+](=O)[O-])cc2)cc(=O)n(C)c1=O` [nifekalant] (10 µM) came in with a morphology score of -0.0636. In addition, in experiment [2], the SARS-CoV-2 infection rate was 120% (inactive).

As to `C#C[C@]1(O)CC[C@H]2[C@@H]3CCC4=CC(=O)CCC4=C3C=C[C@@]21CC` [gestrinone] (10 µM), in experiment [1], the morphology score turned out to be 0.0853. Besides, in experiment [2], the SARS-CoV-2 infection rate is 103% (inactive).

`COc1cc(S(C)(=O)=O)ccc1Nc1nc2ccc(-c3ccc(NC(=O)[C@H](C)c4ccc(F)cc4)cc3)cn2n1` (10 µM) came in with a morphology score in experiment [1] of -0.122. In experiment [2], the SARS-CoV-2 infection rate was 105% (inactive).

As for `CCC[C@@H]1C[C@@H](C(=O)N[C@@H]([C@H]2O[C@H](SC)[C@H](O)[C@@H](O)[C@H]2O)[C@@H](C)O)N(C)C1` [lincomycin] (10 µM), the morphology score in experiment [1] is -0.111. The SARS-CoV-2 infection rate in experiment [2] was 105% (inactive).

As to `Nc1nc2c(cnn2CCc2ccccc2)c2nc(-c3ccco3)nn12` (10 µM), the morphology score in experiment [1] is -0.139. Besides, in experiment [2], the SARS-CoV-2 infection rate was 112% (inactive).

On to `C[C@H]1O[C@@H](n2cc(F)c(=O)[nH]c2=O)[C@H](O)[C@@H]1O` [doxifluridine] (10 µM), for which the morphology score in experiment [1] was determined as 0.32. For the same compound, the SARS-CoV-2 infection rate in experiment [2] is 108% (inactive).
